Source: PubChem
GLP-1R agonist = activates the human GLP-1 receptor | hit rate 0.007% among 380,000 | HEK293 GLP-1R CRE-luciferase, luminescence, 4-6 h; cells express a hypersensitive GLP-1R form | P43220 | Potency, µM (highest dose often 45.6 µM), for the others: at the top dose activation, actives largely listed as activators | AID 624172; also: % of control where 0% means no effect
TrxR1 substrate = is turned over as a substrate by rat TrxR1 | O89049 | purified TrxR1 substrate turnover, NADPH consumption readout | Potency, µM (top dose mostly 114 µM), inactives show at the highest dose activity change, negative = substrate turnover | hit rate 0.01% among 390,000 | AID 588456; also: % is scaled to controls: 0 for no effect and ±100 for the full control effect; nearly all actives have a fitted effect of over 50% in size
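Rat TrxR1, dispensed at 90 nM, was prereduced with 400 uM NADPH (final) for 5 min at ~22 deg C, then incubated with compound 15 min before 400 uM selenite. A first-read NADPH fluorescence drop versus no-compound background flagged substrates.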
HEK293 tox = cytotoxic in the GLP-1 receptor inverse agonist counter-screen | HEK293 cAMP-luciferase reporter cells, luminescence, 24 h | Potency, µM (doses to about 38.3 µM), without a hit: at the top dose activity change, negative = inhibition, usual class: inhibitors | hit rate 0.13% among 410,000 | AID 624418;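 also: loss of luciferase light is scored as toxicity; % is scaled to controls: 0 for no effect and ±100 for the full control effect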
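1536-well qHTS counterscreen of the MLSMR; 200 cells/uL, 12 h pre-incubation, 23 nL cpd, 24 h at 37 deg C 5% CO2, luciferase detection reagent, 12 min RT, luminescence. Inhibition = undesired.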
GLP1R inv ag = GLP-1 receptor (human) inverse agonism; HEK293 GLP-1R CRE-luciferase, luminescence, 24 h; GLP-1R form is constitutively active; Potency, µM (highest dose often 38.3 µM), inactives show at the highest dose activity change, negative = inhibition, hits mostly inhibitors; hit rate 1.6% among 410,000; AID 624417; also: % is scaled to controls: 0 for no effect and ±100 for the full control effect; nearly all actives have a fitted effect of over 55% in size
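Constitutively active GLP-1R drives a cAMP-responsive luciferase in stably transfected HEK293 cells; test compounds are added after overnight (12 h) attachment and left 24 hr, and signal loss in luminescence marks inhibition.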
rTrxR1 inhibitor = inhibitors of rat thioredoxin reductase 1; O89049; recombinant rTrxR1, NADPH fluorescence consumption, selenite substrate; Potency, µM (highest dose often 114 µM), inactives show at the highest dose activity change, negative = inhibition, hits mostly inhibitors; hit rate 1% among 390,000; AID 588453; also: % is scaled to controls: 0 for no effect and ±100 for the full control effect; nearly all actives have a fitted effect of over 65% in size
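Rat TrxR1 (90 nM in the dispensed reagent) was pre-reduced with 400 uM NADPH for 5 min at room temperature, then incubated with compound for 15 min. After 400 uM selenite was added, NADPH fluorescence (Ex 340/Em 450 nm) was followed for 8 min.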
mIDH1 inhibitor = blocks human mutant IDH1 R132H enzyme. IDH1-R132H enzyme, NADPH consumption, diaphorase/resazurin fluorescence. AID 602179. hit rate 0.093% among 390,000. Potency, µM (series often up to 76.6 µM), for the others: at the highest dose activity change, negative = inhibition, actives largely listed as inhibitors. O75874; also: % is scaled to controls: 0 for no effect and ±100 for the full control effect; nearly all actives have a fitted effect of over 65% in size
Target sequence (O75874 whole entry R132H, stated change not applied): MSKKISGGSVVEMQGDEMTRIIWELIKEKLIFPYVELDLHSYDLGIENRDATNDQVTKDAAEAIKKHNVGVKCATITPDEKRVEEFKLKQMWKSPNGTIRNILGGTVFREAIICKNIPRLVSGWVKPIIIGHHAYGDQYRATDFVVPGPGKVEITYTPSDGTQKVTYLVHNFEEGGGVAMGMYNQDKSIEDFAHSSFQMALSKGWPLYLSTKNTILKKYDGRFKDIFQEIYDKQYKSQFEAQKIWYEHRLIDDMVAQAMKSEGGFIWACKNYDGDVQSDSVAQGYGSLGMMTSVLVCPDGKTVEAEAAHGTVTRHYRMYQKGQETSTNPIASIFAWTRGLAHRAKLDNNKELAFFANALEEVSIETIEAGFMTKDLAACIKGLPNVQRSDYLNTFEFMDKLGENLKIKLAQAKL
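IDH1-R132H (0.5 ug/mL) preincubated 30 min with compound, then NADPH (0.016 mM) and alpha-KG (2 mM) added; 80 min at RT, pH 7.5. Remaining NADPH coupled via diaphorase/resazurin to fluorescence (540/590 nm); concentration-response curves normalized to no-enzyme control.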
* = called active by the depositor; ? = inconclusive; . = no result given; [ ] = remark or other dose. An excerpt weighted towards active compounds, which were near 2.7% of everything screened. Calls follow the shape of the dose curve; as a rule, active = well fitted curve in the direction sought with a large enough effect; inconclusive = small, poorly fitted or top-dose-only effect, or another doubt; inactive = no such curve, though single readings can be large; an effect the other way counts as inactive or inconclusive. Potency is read from the fitted curve at half-maximal effect.

SMILES	GLP-1R agonist	TrxR1 substrate	HEK293 tox	GLP1R inv ag	rTrxR1 inhibitor	mIDH1 inhibitor
COc1ccc(-c2sc(Nc3ccccc3)n[n+]2-c2ccc(F)cc2)cc1Br	5.5%	4.1%	-0.4%	-6.0%	23.2%	7.6%
CC1CCCCC1NC(=S)NC(=O)c1cccs1 (stereo unspecified)	6.3%	-1.3%	?	8.91µM*	?	6.9%
Cc1nn(C(C)C(=O)NCc2ccco2)c(C)c1[N+](=O)[O-] (stereo unspecified)	2.0%	11.2%	9.0%	5.0%	41.5%	1.5%
CCCCCCOc1ccc(NC(=O)CC2C(=O)N(CC)C(=S)N2Cc2ccco2)cc1 (stereo unspecified)	-4.7%	-11.0%	?	7.08µM*	-8.5%	5.2%
CCOC(=O)C1(Cc2ccccc2C)CCCN(C(=O)c2ccoc2)C1 (stereo unspecified)	4.6%	-6.6%	-6.9%	-30.0%	-16.1%	16.4%
C[C@@H]1[C@H](c2ccccc2)OCCS(=O)(=O)N1Cc1ccc(F)cc1	.	-1.0%	.	.	7.7%	.
CCOC(=O)c1cnc(-n2nc(C)cc2C)nc1NCc1ccc2c(c1)OCO2	-1.9%	11.8%[57.1 µM]	?	3.55µM*	12.3%[57.1 µM]	0.9%
CC1CN(c2ccc([N+](=O)[O-])c(NCCOc3ccccc3)c2)CC(C)N1 (stereo unspecified)	14.7%	-2.1%	?	?	17.5%	13.0%
CCN(CC)C(=O)c1sc2c(c1C)c(=O)n(Cc1ccccc1)c(=O)n2Cc1ccccc1C	.	7.2%[57.1 µM]	-12.0%	11.2µM*	18.6%[57.1 µM]	-17.5%
FC(F)(F)COc1nc(OCC(F)(F)F)nc(N2CCN(c3ccccc3)CC2)n1	-0.8%	6.0%[57.1 µM]	-19.8%	5.01µM*	18.1%[57.1 µM]	1.2%
CC1CCN(CC(=O)Nc2ccc(S(=O)(=O)N3CCCCC3)cc2)CC1	-7.1%	-3.3%	13.2%	?	14.6%	12.6%
CCc1ccc(-c2nc(CS(=O)CC(=O)NCCN3CCCCCC3)c(C)o2)cc1 (stereo unspecified)	-3.8%	7.4%	-26.3%	11.2µM*	-11.7%	9.1%
Cc1ccc(NC(=O)CN(C)S(=O)(=O)c2ccc3c(c2)n(C)c(=O)c(=O)n3C)cc1F	.	10.6%	1.4%	12.3%	12.7%	22.1%
CC1(C)CC(=O)C2=C(C1)OC(N)=C(C#N)C2C#Cc1ccccc1 (stereo unspecified)	1.5%	-2.9%	-23.3%	?	2.51µM*	-0.2%
O=C(c1cc(-c2ccc(Br)cc2)n[nH]1)N1CCN(S(=O)(=O)c2ccc(Cl)s2)CC1	.	7.7%	-3.4%	16.7%	22.5%	-6.9%
O=C(NC1CCCCC1)c1ccc(CS(=O)Cc2ccccc2Cl)o1 (stereo unspecified)	2.6%	3.5%	-16.1%	?	?	15.6%
Cc1ccccc1C(=O)OCC(=O)Nc1cccc(S(=O)(=O)N2CCCCC2)c1	6.1%	.	-11.2%	?	.	2.6%
COc1ccccc1-c1cc(C(F)(F)F)nc(S(=O)(=O)CCCC(=O)NC(C)C)n1	4.3%	18.3%	?	107.3%	17.8µM*	9.8%
CC(C)(C)c1cc(NC(=O)COC(=O)c2ccccc2)n(-c2ccccc2)n1	3.5%	.	2.8%	?	.	-7.6%
CCCCNC(=O)c1ccc2c(c1)NC(=O)C(CS(=O)(=O)Cc1cccc(C)c1)N2 (stereo unspecified)	.	10.4%	-3.4%	8.3%	8.7%	0.0%
CC1(C)CC(=O)C(C(C2=C(O)CC(C)(C)CC2=O)c2ccc([N+](=O)[O-])cc2)C(=O)C1 (stereo unspecified)	0.8%	-8.0%	2.3%[1.53 µM]	-15.5%	?	5.4%
Cc1ccccc1-n1nnnc1SCC(=O)Nc1ccc(N2CCN(C)CC2)cc1	-4.9%	3.8%	-19.3%	1µM*	13.0%	0.0%
CCc1ccc(C(C(=O)NC(C)(C)CC)N(Cc2ccco2)C(=O)Cn2nnc3ccccc32)cc1 (stereo unspecified)	-8.0%	-3.6%	-17.8%	?	-9.6%	-25.0%
CC(C)CCNC(=S)Nc1ccc([N+](=O)[O-])cc1	-1.3%	-11.5%	?	11.2µM*	-19.8%	1.4%
O=C(NC(=S)Nc1ccc(S(=O)(=O)N2CCCCC2)cc1)c1cccs1	-30.5%	-6.2%	?	?	?	-2.9%
SMILES	GLP-1R agonist	TrxR1 substrate	HEK293 tox	GLP1R inv ag	rTrxR1 inhibitor	mIDH1 inhibitor
CCc1ccc(S(=O)(=O)NC(=S)NC2CCCCC2)cc1	0.6%	4.8%[57.1 µM]	-2.4%	?	6.31µM*	-3.1%
O=C(CCBr)Nc1cccc2cccnc12	.	8.4%	.	.	?	.
COc1ccccc1OCC(=O)/C=C1/N(C)c2ccccc2C1(C)C	8.9%	6.0%[57.1 µM]	2.7%	10µM*	20.5%[57.1 µM]	7.2%
O=C1CS(=O)(=O)N(Cc2cccc(F)c2)c2ccc(Br)cc21	-2.8%	-4.2%	-5.5%	10µM*	79.4µM*	5.0%
Cc1ccc(-c2csc3ncnc(Sc4nnnn4-c4ccccc4)c23)cc1	.	3.3%	.	.	25.1%	.
Cc1ccc(S(=O)(=O)N2CCN(c3nc(-n4cccn4)nc4ccccc34)CC2)cc1	.	9.4%	.	.	0.8%	.
COc1ccc(/C=N/n2c(C)nc3ccccc3c2=O)cc1	8.7%	5.3%	-3.7%	13.3%	16.6%	-2.0%
Cn1c(=O)c(=O)n(C)c2cc(N3CCCC3)c(NC(=O)c3ccc(C(C)(C)C)cc3)cc21	.	55.7%	18.2%	-6.2%	?	-0.5%
C[C@@]12C(=O)Nc3ccc(Cl)cc3C(=O)N1[C@H]1c3cc(Cl)ccc3OC[C@@H]1[C@@H]2c1ccccc1	-0.1%	5.9%	13.9%	?	26.5%	2.7%
O=C(NC(=S)Nc1nc2ccccc2s1)c1cccs1	-5.1%	-6.8%	2.51µM*	0.9%	-5.7%	-4.2%
O=C(COc1ccc(/C=C\[N+](=O)[O-])cc1)N1CCOCC1	-3.0%	6.8%	5.4%	4.0%	14.1µM*	-1.9%
CCc1ccccc1NC(=O)CN(C)Cc1c(O)ccc2ccccc12	0.9%	6.1%	14.3%	-22.8%	39.8µM*	7.2%
CN(C)c1ccc(C=C2C=Cc3ccccc32)cc1	0.5%	-5.4%	-25.5%	-2.9%	-29.1%	6.6%
COc1ccc(C(CNC(=O)c2ccc(C)c(S(=O)(=O)N3CCCCC3)c2)N(C)C)cc1OC (stereo unspecified)	-2.9%	-2.6%	12.5%	1.7%	14.7%	-11.7%
O=C(Cc1cc(=O)[nH][nH]1)N/N=C/c1c(Cl)cccc1Cl	-7.9%	-7.4%	7.2%	11.3%	44.7µM*	5.7%
Cc1cccc(C(=O)Nc2ccc(N3CC=C(c4ccccc4C)CC3)c(C(=O)O)c2)c1	.	-3.1%[57.1 µM]	0.1%	0.8%	4.7%[57.1 µM]	-26.2%
CN(C)CCCNc1nc(N)c([N+](=O)[O-])c(NC2CCCCC2)n1	1.6%	-8.1%	-27.1%	12.6µM*	-7.8%	-3.9%
CCOC(=O)N1CCN(C(=O)CS(=O)Cc2nc(-c3cccc(C)c3)oc2C)CC1 (stereo unspecified)	-1.2%	0.9%[57.1 µM]	-4.0%	11.4%	?	-0.6%
Fc1ccc(CNc2ccc(N3CCN(Cc4ccccc4)CC3)cc2)cc1	-1.9%	-2.0%	-15.4%	4.47µM*	13.2%	-1.1%
O=C(N/N=C/c1ccc(-c2cccc(C(F)(F)F)c2)o1)c1cccc(F)c1	-13.9%	-0.7%	3.5%	?	0.0%	-2.4%
